In PubChem BioAssay (EPA / NIEHS):
Inconclusive results are not listed. Active and inactive are the calls of the source. How the source made its calls, unless noted: active means hit-call score of the fitted dose curve at least 0.9, where 1 is the maximum; inactive means score below 0.9.

Columns and labels:
[1] = read-out: E-selectin (Homo sapiens) (UniProt P16581); assay: BSK_SAg_Eselectin: BioMAP Diversity Plus: SAg Assay for Eselectin Biomarker Activity (AID 2283091); settings: primary human HUVEC with PBMC; actives raise or lower the signal
In short: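 Human umbilical vein endothelial cells co-cultured with peripheral blood mononuclear cells, SAg system. E-selectin is measured by ELISA 24 h after dosing and fitted bidirectionally against DMSO. Cytotoxicity is checked by SRB staining of parallel cultures.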

[2] = read-out: Monokine induced gamma interferon (MIG), CXCL9 (gene 4283); assay: BSK_SAg_MIG: BioMAP Diversity Plus: SAg Assay for Monokine induced gamma interferon (MIG) Biomarker Activity (AID 2283092); settings: primary human HUVEC with PBMC; actives raise or lower the signal
In short: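 Values reflect bidirectional fitting of ELISA-measured MIG against DMSO vehicle, taken 24 h after dosing of a co-culture of human umbilical vein endothelial cells and peripheral blood mononuclear cells.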

[3] = BSK_SAg_PBMCCytotoxicity: PBMC Cytotoxicity Assessment in the BioMAP Diversity Plus: SAg Assay (AID 2283093); settings: primary human HUVEC with PBMC;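 further: PBMC viability measured as Alamar Blue reduction fluorescence at 546/580 nm; fitted both ways against DMSO so a hit may be loss or gain of signal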;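 on AC50: PBMC superantigen activated with SEB plus TSST-1 one hour after compound addition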
In short: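 Human umbilical vein endothelial cells co-cultured with PBMC; PBMC (75,000/well) pre-treated with compound 1 h, then activated with SEB and TSST-1 (20 ng/mL final each) for 90 h. Alamar Blue added 6 h, fluorescence 546/580 nm; bidirectional fit versus DMSO.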

[4] = read-out: Interleukin-8 (IL8), CXCL8 (gene 3576); assay: BSK_SAg_IL8: BioMAP Diversity Plus: SAg Assay for Interleukin-8 (IL8) Biomarker Activity (AID 2283094); settings: primary human HUVEC with PBMC; actives raise or lower the signal
In short: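 Human umbilical vein endothelial cells co-cultured with PBMC, stimulated with superantigen; IL-8 measured by ELISA 24 h after chemical dosing. Bidirectional fitting versus DMSO; SRB staining in parallel cultures tracks cytotoxicity.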

[5] = BSK_SAg_Proliferation: Cell Proliferation Assessment in the BioMAP Diversity Plus: SAg Assay (AID 2283095); settings: primary human HUVEC with PBMC
In short: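 Human umbilical vein endothelial cells co-cultured with PBMC; sulforhodamine B total-protein staining (0.1% SRB after 10% TCA fixation, absorbance 560 nm) at 96 h in sub-confluent culture. Fitted bidirectionally against DMSO.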

[6] = BSK_SAg_SRB: Viability Assessment in the BioMAP Diversity Plus: SAg Assay (AID 2283096); settings: primary human HUVEC with PBMC;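 further: cells read one day after compound addition; hits may be either gain or loss of signal compared with DMSO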
In short: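 Endothelial/PBMC primary human co-culture; compound 24 h; fix 10% TCA, stain 0.1% SRB, A560; protein content as cytotoxicity proxy; bidirectional curve fit, DMSO = baseline.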

[7] = read-out: Monocyte Chemoattractant Protein-1 (MCP1), CCL2 (gene 6347); assay: BSK_SAg_MCP1: BioMAP Diversity Plus: SAg Assay for Monocyte Chemoattractant Protein-1 (MCP1) Biomarker Activity (AID 2283090); settings: primary human HUVEC with PBMC; actives raise or lower the signal
In short: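 MCP-1 levels in the endothelial–PBMC SAg co-culture were quantified by ELISA at 24 h post-dosing; both increases and decreases versus DMSO scored. Cytotoxicity monitored by SRB total protein in parallel cultures.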

[8] = target: human CYP2D6, CYP2D6 (gene 1565) (UniProt P10635); assay: NVS_ADME_hCYP2D6: NovaScreen (NVS) CYP450-related Enzyme Activity (ADME) Assay for human CYP2D6 (AID 2283107; active means hit-call score of the fitted dose curve at least 0.9, where 1 is the maximum)
human CYP2D6, CYP2D6 (gene 1565), sequence (P10635 whole entry, looked up): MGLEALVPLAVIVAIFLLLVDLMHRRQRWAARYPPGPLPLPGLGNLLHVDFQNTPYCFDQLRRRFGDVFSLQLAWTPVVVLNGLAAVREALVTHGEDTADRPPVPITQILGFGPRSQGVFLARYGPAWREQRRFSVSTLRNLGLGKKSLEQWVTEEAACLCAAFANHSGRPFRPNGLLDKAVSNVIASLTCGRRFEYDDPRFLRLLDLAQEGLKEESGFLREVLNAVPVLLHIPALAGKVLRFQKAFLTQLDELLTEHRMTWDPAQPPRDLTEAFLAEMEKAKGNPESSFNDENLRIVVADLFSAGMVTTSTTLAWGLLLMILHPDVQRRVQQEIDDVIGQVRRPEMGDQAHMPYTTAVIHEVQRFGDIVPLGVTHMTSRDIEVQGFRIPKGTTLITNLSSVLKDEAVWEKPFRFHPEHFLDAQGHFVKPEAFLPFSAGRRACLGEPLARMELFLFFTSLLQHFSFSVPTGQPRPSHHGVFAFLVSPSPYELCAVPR
In short: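 Cell-free assay using recombinant human CYP2D6 expressed in insect cells, with a fluorogenic substrate read after 1 h. Primary screen in duplicate at 10 uM; actives followed up in concentration series. Loss of signal fitted relative to acetonitrile.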

[9] = target: human CYP2C9, CYP2C9 (gene 1559) (UniProt P11712); assay: NVS_ADME_hCYP2C9: NovaScreen (NVS) CYP450-related Enzyme Activity (ADME) Assay for human CYP2C9 (AID 2283108; active means hit-call score of the fitted dose curve at least 0.9, where 1 is the maximum)
human CYP2C9, CYP2C9 (gene 1559), sequence (P11712 whole entry, looked up): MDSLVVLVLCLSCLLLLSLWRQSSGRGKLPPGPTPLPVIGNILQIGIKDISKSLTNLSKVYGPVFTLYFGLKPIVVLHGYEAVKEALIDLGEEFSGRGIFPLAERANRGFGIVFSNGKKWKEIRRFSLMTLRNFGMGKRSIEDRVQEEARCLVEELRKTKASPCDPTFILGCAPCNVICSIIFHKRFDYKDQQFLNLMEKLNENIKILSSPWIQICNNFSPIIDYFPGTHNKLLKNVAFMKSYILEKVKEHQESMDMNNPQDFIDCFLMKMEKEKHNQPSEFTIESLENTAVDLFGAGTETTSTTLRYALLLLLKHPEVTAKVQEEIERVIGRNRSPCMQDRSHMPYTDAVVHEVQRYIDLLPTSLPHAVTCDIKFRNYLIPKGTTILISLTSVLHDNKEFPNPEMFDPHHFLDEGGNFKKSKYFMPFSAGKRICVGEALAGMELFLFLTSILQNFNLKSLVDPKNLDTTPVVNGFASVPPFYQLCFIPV
In short: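 Cell-free assay of recombinant human CYP2C9 produced in Sf9 cells, with enzyme activity read by fluorescence intensity 0.75 h after compound addition. Loss of signal versus an acetonitrile negative control indicates inhibition. Primary screen used 10 uM in duplicate; actives were retested in concentration series.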

[10] = target: human AKT serine/threonine Kinase 1 (AKT1), AKT1 (gene 207) (UniProt P31749); assay: NVS_ENZ_hAKT1: NovaScreen (NVS) Enzymatic Assay for human AKT serine/threonine Kinase 1 (AKT1) (AID 2283138; active means hit-call score of the fitted dose curve at least 0.9, where 1 is the maximum)
human AKT serine/threonine Kinase 1 (AKT1), AKT1 (gene 207), sequence (P31749 whole entry, looked up): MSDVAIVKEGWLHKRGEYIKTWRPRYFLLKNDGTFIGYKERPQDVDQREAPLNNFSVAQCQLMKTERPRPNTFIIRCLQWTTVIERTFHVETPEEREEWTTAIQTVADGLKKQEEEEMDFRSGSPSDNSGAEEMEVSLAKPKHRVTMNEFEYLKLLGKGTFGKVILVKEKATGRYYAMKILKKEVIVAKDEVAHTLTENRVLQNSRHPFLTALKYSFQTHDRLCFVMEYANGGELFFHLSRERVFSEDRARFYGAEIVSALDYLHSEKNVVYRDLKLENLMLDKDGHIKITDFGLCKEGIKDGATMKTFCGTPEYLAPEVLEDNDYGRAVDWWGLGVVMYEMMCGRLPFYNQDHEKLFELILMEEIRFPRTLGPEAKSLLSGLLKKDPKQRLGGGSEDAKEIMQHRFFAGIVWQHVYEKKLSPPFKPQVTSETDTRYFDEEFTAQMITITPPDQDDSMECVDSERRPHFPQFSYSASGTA
In short: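 Recombinant human AKT1 with a specific substrate, product separated by electrophoretic mobility shift, read after 1 h. Compounds at 25 uM in duplicate, then concentration-response up to 50 uM for hits; inhibition relative to DMSO.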

[11] = target: human CYP2A6, CYP2A6 (gene 1548) (UniProt P11509); assay: NVS_ADME_hCYP2A6: NovaScreen (NVS) CYP450-related Enzyme Activity (ADME) Assay for human CYP2A6 (AID 2283099; active means hit-call score of the fitted dose curve at least 0.9, where 1 is the maximum)
human CYP2A6, CYP2A6 (gene 1548), sequence (P11509 whole entry, looked up): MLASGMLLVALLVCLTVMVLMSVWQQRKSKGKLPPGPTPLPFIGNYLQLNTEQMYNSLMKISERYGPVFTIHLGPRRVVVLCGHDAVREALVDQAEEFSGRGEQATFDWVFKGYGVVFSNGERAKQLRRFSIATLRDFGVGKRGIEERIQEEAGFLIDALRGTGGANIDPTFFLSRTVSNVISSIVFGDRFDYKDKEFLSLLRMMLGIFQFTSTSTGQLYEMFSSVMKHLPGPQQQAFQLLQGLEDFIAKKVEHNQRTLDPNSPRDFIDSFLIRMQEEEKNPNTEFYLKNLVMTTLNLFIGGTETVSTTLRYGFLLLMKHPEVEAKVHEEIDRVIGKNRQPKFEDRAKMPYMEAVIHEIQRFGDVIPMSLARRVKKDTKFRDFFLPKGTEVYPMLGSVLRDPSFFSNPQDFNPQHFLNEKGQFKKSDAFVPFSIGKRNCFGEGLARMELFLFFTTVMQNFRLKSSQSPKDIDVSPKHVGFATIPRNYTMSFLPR
In short: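 Recombinant human CYP2A6 expressed in insect cells, cell-free; fluorogenic substrate turnover read by fluorescence intensity 0.5 h after dosing. Primary screen 10 uM in duplicate, then concentration-response up to 20 uM; acetonitrile as negative control.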

[12] = target: human CYP2B6, CYP2B6 (gene 1555) (UniProt P20813); assay: NVS_ADME_hCYP2B6: NovaScreen (NVS) CYP450-related Enzyme Activity (ADME) Assay for human CYP2B6 (AID 2283101; active means hit-call score of the fitted dose curve at least 0.9, where 1 is the maximum)
human CYP2B6, CYP2B6 (gene 1555), sequence (P20813 whole entry, looked up): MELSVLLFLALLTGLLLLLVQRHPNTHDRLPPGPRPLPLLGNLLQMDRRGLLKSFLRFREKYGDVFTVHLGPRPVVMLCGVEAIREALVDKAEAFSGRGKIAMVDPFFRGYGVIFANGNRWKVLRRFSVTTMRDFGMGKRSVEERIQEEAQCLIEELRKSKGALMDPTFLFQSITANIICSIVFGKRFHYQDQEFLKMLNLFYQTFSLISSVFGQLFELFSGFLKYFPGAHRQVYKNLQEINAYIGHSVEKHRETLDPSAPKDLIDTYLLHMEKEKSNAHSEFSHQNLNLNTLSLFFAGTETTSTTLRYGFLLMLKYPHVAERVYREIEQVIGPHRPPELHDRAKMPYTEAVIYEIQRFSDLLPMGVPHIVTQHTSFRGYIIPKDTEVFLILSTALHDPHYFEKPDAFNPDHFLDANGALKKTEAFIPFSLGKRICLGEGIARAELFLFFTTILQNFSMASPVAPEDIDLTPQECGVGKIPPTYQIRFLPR
In short: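 Compounds were first screened in duplicate at 10 uM against recombinant enzyme, with the fluorescent product measured after 1 hour. Active compounds were retested over a concentration series. Loss of fluorescence versus acetonitrile control was scored as reduced enzyme activity.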

[13] = target: human CYP1A2, CYP1A2 (gene 1544) (UniProt P05177); assay: NVS_ADME_hCYP1A2: NovaScreen (NVS) CYP450-related Enzyme Activity (ADME) Assay for human CYP1A2 (AID 2283102; active means hit-call score of the fitted dose curve at least 0.9, where 1 is the maximum;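 further: potency for inhibition since loss of fluorescence marks reduced CYP1A2 activity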)
human CYP1A2, CYP1A2 (gene 1544), sequence (P05177 whole entry, looked up): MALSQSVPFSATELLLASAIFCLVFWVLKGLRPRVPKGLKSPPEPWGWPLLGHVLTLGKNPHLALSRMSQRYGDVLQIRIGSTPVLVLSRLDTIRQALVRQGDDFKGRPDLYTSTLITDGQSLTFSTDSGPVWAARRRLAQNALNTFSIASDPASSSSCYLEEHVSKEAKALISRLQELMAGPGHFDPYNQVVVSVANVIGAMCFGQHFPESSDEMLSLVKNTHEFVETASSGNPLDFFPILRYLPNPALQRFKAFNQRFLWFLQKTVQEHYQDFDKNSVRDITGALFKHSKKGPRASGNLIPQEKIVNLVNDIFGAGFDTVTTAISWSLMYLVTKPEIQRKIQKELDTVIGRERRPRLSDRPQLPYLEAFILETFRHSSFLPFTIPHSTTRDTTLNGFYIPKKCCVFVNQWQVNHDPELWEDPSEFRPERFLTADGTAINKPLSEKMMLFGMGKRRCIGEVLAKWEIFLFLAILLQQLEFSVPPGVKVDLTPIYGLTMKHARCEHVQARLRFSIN
In short: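 Recombinant human CYP1A2 from insect cells, cell-free, fluorogenic substrate; read 0.5 h after dosing with loss of fluorescence signal indicating inhibition. Primary screen in duplicate at 10 uM, acetonitrile as negative control.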

Measured: AC50

E-selectin (Homo sapiens), sequence (P16581 whole entry, looked up): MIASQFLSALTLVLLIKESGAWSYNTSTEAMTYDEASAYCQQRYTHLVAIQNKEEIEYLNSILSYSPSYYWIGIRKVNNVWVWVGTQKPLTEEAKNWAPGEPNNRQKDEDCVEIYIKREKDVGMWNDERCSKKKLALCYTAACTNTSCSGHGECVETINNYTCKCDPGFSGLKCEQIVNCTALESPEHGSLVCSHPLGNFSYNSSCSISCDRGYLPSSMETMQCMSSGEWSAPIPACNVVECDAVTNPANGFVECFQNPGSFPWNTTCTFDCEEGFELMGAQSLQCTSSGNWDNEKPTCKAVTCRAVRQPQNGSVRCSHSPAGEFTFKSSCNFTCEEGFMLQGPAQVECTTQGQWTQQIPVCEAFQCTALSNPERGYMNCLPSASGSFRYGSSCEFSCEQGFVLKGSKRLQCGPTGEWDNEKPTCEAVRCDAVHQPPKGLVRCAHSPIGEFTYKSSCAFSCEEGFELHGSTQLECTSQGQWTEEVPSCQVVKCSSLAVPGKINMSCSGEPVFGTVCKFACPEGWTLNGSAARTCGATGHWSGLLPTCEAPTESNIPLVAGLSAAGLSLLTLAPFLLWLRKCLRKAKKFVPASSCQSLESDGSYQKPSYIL

Cc1ccc(Cl)cc1
inactive: [1] | [2] | [3] | [4] | [5] | [6]

Cc1cc(=O)[nH]c(=S)[nH]1
inactive: [1] | [2] | [3] | [4] | [5] | [6]

COc1cc(C=O)ccc1O
inactive: [1] | [2] | [3] | [4] | [5] | [6]

CCCCCCC(=O)OCC
active: [9] 14.8 µM
inactive: [7] | [1] | [2] | [3] | [5] | [6] | [8]

Nc1nc(N)c2nc(CNc3ccc(C(=O)N[C@@H](CCC(=O)O)C(=O)O)cc3)cnc2n1
active: [5] 3.22 µM | [9] 12.3 µM
inactive: [7] | [1] | [2] | [3] | [6]

Cc1cccc(Nc2cc(Cl)nc(SCC(=O)O)n2)c1C
inactive: [1] | [2] | [3] | [4] | [5] | [6]

O=c1c(O)c(-c2ccc(O)c(O)c2)oc2cc(O)cc(O)c12
inactive: [7] | [1] | [2]
active: [3] 13 µM | [5] 28.6 µM | [6] 31 µM

CNC(=O)[C@H]1O[C@@H](n2cnc3c(NCc4cc(Cl)ccc4OCc4cc(C)no4)ncnc32)[C@H](O)[C@@H]1N
inactive: [7] | [1] | [2] | [3] | [5] | [6] | [10]

Clc1cc(Cl)c(Cl)cc1Cl
inactive: [7] | [1] | [2] | [3] | [5] | [6]

CC1(C)NC(=O)NC1=O
inactive: [7] | [1] | [2] | [3] | [5] | [6]

Nc1ccc2c(c1)C(=O)c1ccccc1C2=O
inactive: [7] | [1] | [2] | [3] | [5] | [6] | [11] | [12] | [10]
active: [13] 4.65 µM
